# Source: PubChem BioAssay (NCATS)
# Results filed as inconclusive are left out. The source made the active and inactive calls. Unless noted, the call rests on the fitted dose curve; in most records, active means well fitted curve in the direction sought with a large enough effect; inconclusive means small, poorly fitted or top-dose-only effect, or another doubt; inactive means no such curve, though single readings can be large; an effect the other way counts as inactive or inconclusive.
# How the values were obtained:
# [1] = target: Lysosomal acid glucosylceramidase (Homo sapiens) (UniProt P04062); experiment: Glucocerebrosidase-p2 (AID 348; in the data active means potency below about 10 µM; further: potency means the concentration at half of the fitted maximal effect); conditions: purified GBA, blue fluorogenic substrate, 40 min
# Chain of Lysosomal acid glucosylceramidase (Homo sapiens) (P04062 whole entry, looked up): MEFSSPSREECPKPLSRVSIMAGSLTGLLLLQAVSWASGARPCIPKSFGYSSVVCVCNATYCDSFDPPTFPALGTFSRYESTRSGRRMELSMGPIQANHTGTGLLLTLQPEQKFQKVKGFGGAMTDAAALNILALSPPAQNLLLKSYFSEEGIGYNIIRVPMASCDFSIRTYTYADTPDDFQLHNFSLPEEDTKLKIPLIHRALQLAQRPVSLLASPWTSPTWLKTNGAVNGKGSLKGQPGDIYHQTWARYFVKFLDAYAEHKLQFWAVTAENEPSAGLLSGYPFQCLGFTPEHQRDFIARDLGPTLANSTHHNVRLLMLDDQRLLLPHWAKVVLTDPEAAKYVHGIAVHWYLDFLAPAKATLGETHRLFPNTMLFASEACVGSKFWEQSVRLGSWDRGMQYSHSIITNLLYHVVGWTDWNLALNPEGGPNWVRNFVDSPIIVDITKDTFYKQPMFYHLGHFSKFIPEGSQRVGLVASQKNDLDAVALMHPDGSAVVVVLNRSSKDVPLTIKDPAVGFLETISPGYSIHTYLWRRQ
# Method in brief: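 Normal human glucocerebrosidase (0.2 nM) with blue fluorogenic substrate (80 uM final) in citrate/phosphate pH 5.9 with 10mM sodium taurocholate, 0.01% tween-20; 40 min RT, NaOH/glycine stop; fluorescence Ex 365/Em 440; AC50 from a titration from 0.6 nM upwards.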
# [2] = AP1 Signaling Pathway (AID 357; active means well fitted curve in either direction with a large enough effect, not every such curve was filed as active;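 further: ME-180 reporter cells stimulated with EGF at its EC50 level; on the % scale 0 is the no-effect control and ±100 the full control effect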); conditions: ME-180 AP-1-bla reporter, EGF-induced, beta-lactamase ratio, 5 h; at 7.69 µM (top of the series) unless noted
# Method in brief: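 A ratiometric CCF4 readout (405 nm excitation; 460 and 530 nm emission) quantified AP-1-driven beta-lactamase in ME-180 cells after 5 h with compound and EC50 EGF; AC50 values were derived for activators and inhibitors.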
# [3] = NFAT Signaling Pathway (AID 444; active means well fitted curve in either direction with a large enough effect, not every such curve was filed as active;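 further: carbachol stimulus at about its EC50 of 1 µM final; on the % scale 0 is the no-effect control and ±100 the full control effect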); conditions: Jurkat NFAT-bla M1, carbachol, beta-lactamase ratio, 5 h; at 7.69 µM (top of the series) unless noted
# Method in brief: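 Jurkat cells with NFAT-driven β-lactamase reporter and co-expressed M1 receptor, stimulated with carbachol (final 1 uM, ~EC50), compound titration, 5 h at 37 °C. CCF4 loaded 1 h at RT; 460/530 nm ratio gave %activity and AC50.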
# [4] = Stat Signaling Pathway (AID 446; active means well fitted curve in either direction with a large enough effect, not every such curve was filed as active;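 further: ME-180 cervical cancer cells given 40 pM IL-6 alongside compound; SIE-controlled beta-lactamase reporter measured as 460/530 nm FRET emission ratio; on the % scale 0 is the no-effect control and ±100 the full control effect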); conditions: ME-180 SIE beta-lactamase reporter, IL-6 stimulated, 5 h; at 7.69 µM (top of the series) unless noted
# Method in brief: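 FRET read-out (405 nm excitation, 460/530 nm emission) of a beta-lactamase reporter under a STAT-inducible element in ME-180 cervical carcinoma cells. Cells with compound receive 40 pM IL-6 for 5 h. Values are normalised to AC90 stimulation and AC90 JAK-inhibitor controls.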
# [5] = target: Glucocorticoid receptor (Homo sapiens) (UniProt P04150); experiment: GR-EFC Redistribution (AID 451; calls by dose curve; further: potency means the concentration at half of the fitted maximal effect); conditions: CHO-K1 GR-EFC translocation, beta-gal luminescence, 2 h
# Chain of Glucocorticoid receptor (Homo sapiens) (P04150 whole entry, looked up, the tested form may be a part): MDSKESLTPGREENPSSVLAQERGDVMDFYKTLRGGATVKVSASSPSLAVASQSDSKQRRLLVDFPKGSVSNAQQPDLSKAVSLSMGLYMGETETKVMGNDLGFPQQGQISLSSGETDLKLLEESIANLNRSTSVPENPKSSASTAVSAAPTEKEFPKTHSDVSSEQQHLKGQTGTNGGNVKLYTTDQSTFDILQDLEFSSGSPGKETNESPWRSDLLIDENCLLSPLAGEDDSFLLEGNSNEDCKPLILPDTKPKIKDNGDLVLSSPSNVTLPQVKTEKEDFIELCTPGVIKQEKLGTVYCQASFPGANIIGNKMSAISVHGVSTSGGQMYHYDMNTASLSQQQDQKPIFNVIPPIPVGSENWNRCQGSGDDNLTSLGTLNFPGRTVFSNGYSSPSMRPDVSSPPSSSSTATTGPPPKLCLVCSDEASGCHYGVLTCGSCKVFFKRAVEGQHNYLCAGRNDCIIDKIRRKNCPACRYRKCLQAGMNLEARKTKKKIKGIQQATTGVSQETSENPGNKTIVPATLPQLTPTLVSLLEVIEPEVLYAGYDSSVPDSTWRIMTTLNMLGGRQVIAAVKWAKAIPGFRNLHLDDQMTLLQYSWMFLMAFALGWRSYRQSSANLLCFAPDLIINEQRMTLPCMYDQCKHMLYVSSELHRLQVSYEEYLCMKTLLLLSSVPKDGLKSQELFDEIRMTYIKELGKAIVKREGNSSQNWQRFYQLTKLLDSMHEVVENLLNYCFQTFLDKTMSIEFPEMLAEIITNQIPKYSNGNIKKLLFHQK
# Method in brief: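 CHO-K1 cells expressing nuclear EA and GR-ED fragments of b-gal; compounds titrated up to 46 uM final, 2 h at 37 C. GR nuclear translocation read as complemented b-gal luminescence after 1 h RT detection.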
# [6] = target: Mitogen-activated protein kinase 10 (Mus musculus) (UniProt Q61831); experiment: JNK3 AlphaScreen Assay (AID 530; active means well fitted curve in either direction with a large enough effect, not every such curve was filed as active;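 further: kinase came from lysate of stimulated human HepG2 cells; signal reports phosphorylation of biotinylated GST-cJun 1-79 at Ser73 with 10 µM ATP; on the % scale 0 is the no-effect control and ±100 the full control effect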); conditions: JNK3 lysate, c-Jun phosphorylation; series mostly up to 57.1 µM
# Method in brief: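 HepG2 lysate (IL-1b/TNFa pre-activated) + biotin-GST-cJun 1-79 + anti-pSer73 cJun; cpd titration, 15 min RT; ATP 10 uM start; Tris pH 7.6, MgCl2, DTT, vanadate; beads in EDTA buffer; AlphaScreen.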
# [7] = qHTS Assay for Lipid Storage Modulators (AID 1519; calls by dose curve; further: potency means the concentration at half of the fitted maximal effect); conditions: Drosophila S3 cells, BODIPY lipid droplet/cell ratio, laser cytometry, cells loaded with oleic acid; for activity change, negative = inhibition: at 57.5 µM (top of the series)
# Method in brief: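 Cells seeded at 5,000 per well were treated with compounds over a concentration series and loaded with oleic acid (400 uM, as added). Lipid droplet fluorescence (488 nm excitation, 500-530 nm channel) was read by laser-scanning cytometry and normalized to 20 uM Triacsin C.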
# [8] = target: Dual specificity protein kinase CLK4 (Homo sapiens) (UniProt Q9HAZ1); experiment: qHTS Assay for Inhibitors of CDC-like Kinase 4 (Kinase-Glo Assay) (AID 1770); conditions: recombinant Clk4, Kinase-Glo ATP depletion luminescence; series mostly up to 66.7 µM; further: on the % scale 0 is the no-effect control and ±100 the full control effect; nearly all actives have a fitted effect of over 65% in size
# Chain of Dual specificity protein kinase CLK4 (Homo sapiens) (Q9HAZ1 whole entry, looked up): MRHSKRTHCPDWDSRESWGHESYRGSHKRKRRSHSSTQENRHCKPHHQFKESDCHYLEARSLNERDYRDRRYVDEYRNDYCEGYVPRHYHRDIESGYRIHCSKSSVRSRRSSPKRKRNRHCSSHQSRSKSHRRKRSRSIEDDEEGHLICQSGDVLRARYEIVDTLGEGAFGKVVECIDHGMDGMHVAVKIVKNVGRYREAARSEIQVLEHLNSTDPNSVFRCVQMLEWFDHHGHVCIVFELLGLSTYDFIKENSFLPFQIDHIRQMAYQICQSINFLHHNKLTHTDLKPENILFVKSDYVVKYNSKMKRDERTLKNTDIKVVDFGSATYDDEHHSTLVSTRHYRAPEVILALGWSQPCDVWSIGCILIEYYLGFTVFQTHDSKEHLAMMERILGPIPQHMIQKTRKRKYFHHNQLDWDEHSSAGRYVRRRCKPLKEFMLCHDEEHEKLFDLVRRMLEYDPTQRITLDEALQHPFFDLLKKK
# Method in brief: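 Inhibition was judged from remaining ATP, measured by Ultra-Glo luciferase bioluminescence after Clk4 (25 nM) had acted on RS peptide at 1 uM ATP for 4.5 hours, room temperature.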
# [9] = target: Dual specificity protein kinase CLK4 (Homo sapiens) (UniProt Q9HAZ1); experiment: qHTS Assay for Inhibitors of CDC-like Kinase 4 (ADP-Glo Assay) (AID 1771); conditions: recombinant CLK4, ADP-Glo luminescence; series mostly up to 80 µM; further: on the % scale 0 is the no-effect control and ±100 the full control effect; nearly all actives have a fitted effect of over 70% in size
# Method in brief: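 25 nM Clk4, 100 uM RS peptide, 1 uM ATP (final); 2 mM MgCl2, 0.5 mM EGTA, 2.5 mM DTT, 0.01% Triton X-100; 1 hr RT. ADP-Glo readout: ATP depletion 45 min, conversion/luciferase 30 min, luminescence.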
# [10] = target: Dual specificity protein kinase CLK4 (Homo sapiens) (UniProt Q9HAZ1); experiment: qHTS Assay for Inhibitors of CDC-like Kinase 4 (ADP-FP Assay) (AID 1795); conditions: Transcreener ADP fluorescence polarization; series mostly up to 50 µM;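 further: recombinant human CLK4 phosphorylating RS repeat peptide at 1 µM ATP; on the % scale 0 is the no-effect control and ±100 the full control effect; nearly all actives have a fitted effect of over 60% in size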
# Method in brief: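 Inhibition of ADP formation by 6.25 nM Clk4 is measured using 1 uM ATP and 100 uM RS repeat peptide over one hour. Produced ADP displaces a fluorescent tracer from antibody, lowering polarization.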
# [11] = target: Ubiquitin carboxyl-terminal hydrolase 1 (Homo sapiens) (UniProt O94782); experiment: Inhibitors of USP1/UAF1: Pilot qHTS (AID 504865); conditions: purified USP1/UAF1, Ub-rhodamine cleavage fluorescence; series mostly up to 54.9 µM;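 further: rhodamine fluorescence freed from ubiquitin-rhodamine substrate followed over time; top concentration of the series differs between compounds; on the % scale 0 is the no-effect control and ±100 the full control effect; nearly all actives have a fitted effect of over 35% in size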
# Chain of Ubiquitin carboxyl-terminal hydrolase 1 (Homo sapiens) (O94782 whole entry, looked up): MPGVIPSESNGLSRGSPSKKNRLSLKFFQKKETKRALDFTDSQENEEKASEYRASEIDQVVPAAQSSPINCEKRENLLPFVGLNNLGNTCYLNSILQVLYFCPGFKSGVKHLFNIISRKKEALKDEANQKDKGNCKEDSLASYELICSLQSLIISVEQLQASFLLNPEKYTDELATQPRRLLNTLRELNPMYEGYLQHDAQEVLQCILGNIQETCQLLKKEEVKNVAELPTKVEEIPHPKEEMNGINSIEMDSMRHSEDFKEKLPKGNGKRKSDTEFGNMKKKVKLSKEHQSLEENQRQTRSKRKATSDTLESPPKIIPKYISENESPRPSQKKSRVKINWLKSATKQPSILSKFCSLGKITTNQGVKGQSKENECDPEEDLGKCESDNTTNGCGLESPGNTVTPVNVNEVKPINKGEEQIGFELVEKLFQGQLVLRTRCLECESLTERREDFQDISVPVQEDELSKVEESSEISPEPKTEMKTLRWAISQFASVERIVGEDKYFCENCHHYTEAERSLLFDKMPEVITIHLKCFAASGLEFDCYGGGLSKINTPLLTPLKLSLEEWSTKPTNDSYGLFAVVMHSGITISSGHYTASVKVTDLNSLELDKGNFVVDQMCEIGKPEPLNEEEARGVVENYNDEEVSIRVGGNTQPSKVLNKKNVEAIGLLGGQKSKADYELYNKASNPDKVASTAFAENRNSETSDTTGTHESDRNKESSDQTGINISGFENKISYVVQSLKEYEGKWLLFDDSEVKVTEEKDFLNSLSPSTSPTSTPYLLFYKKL
# Method in brief: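 Kinetic fluorescence assay: 1nM USP1/UAF1, 15 min compound preincubation, then 150nM Ub-Rho; 480/540 nm.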
# [12] = Primary qHTS for small molecule stabilizers of the endoplasmic reticulum resident proteome: Secreted ER Calcium Modulated Protein (SERCaMP) assay (AID 1508630); conditions: SH-SY5Y GLuc-SERCaMP (Gaussia luciferase released on ER calcium loss) secretion, thapsigargin, luminescence; series mostly up to 38.4 µM; further: on the % scale 0 is the no-effect control and ±100 the full control effect
# Method in brief: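 The SH-SY5Y reporter protocol was run at 3 concentrations up to 38.3 uM (primary) or 11 concentrations (follow-up): 16 h compound, 100 nM thapsigargin for 4 h, then extracellular luciferase luminescence.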
# [13] = target: Glucocorticoid receptor (Homo sapiens) (UniProt P04150); experiment: GR-GFP Redistribution (AID 450;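 active means compounds whose dose series gives a full or clear partial fitted curve of increased nuclear translocation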; further: potency means the concentration at half of the fitted maximal effect); conditions: U2OS GR-GFP nuclear translocation, laser cytometry, 2 h
# [14] = target: 3',5'-cyclic-AMP phosphodiesterase 4B (Homo sapiens) (UniProt Q07343); experiment: qHTS Assay for Inhibitors of PDE-IV (AID 607; active means well fitted activation curve with a large enough effect in the main read-out, with a control signal flat, not every such curve was filed as active; further: % of control where 0% means no effect); conditions: HEK293 ACTOne CNG channel cells, membrane potential fluorescence; series mostly up to 22.9 µM
# Chain of 3',5'-cyclic-AMP phosphodiesterase 4B (Homo sapiens) (Q07343 whole entry, looked up): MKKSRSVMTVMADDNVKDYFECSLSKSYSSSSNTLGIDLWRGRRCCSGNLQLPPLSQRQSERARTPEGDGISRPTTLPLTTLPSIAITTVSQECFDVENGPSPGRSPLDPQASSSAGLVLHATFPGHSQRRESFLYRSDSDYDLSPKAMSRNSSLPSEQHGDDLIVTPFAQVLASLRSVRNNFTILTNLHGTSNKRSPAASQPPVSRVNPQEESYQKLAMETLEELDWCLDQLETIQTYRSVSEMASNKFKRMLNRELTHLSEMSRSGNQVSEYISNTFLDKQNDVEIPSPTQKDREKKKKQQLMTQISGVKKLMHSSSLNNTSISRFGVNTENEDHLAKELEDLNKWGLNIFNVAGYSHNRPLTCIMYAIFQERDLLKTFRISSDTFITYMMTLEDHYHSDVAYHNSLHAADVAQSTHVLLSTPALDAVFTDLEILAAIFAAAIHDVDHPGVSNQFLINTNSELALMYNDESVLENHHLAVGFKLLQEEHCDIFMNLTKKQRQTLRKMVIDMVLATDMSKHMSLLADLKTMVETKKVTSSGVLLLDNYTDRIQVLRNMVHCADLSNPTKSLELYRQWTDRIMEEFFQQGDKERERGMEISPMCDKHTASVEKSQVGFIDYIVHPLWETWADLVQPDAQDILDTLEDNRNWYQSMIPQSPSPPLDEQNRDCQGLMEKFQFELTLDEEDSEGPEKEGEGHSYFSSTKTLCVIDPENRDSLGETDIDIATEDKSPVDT
# Method in brief: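 Cell-based read-out of cAMP via a modified cyclic nucleotide-gated channel and membrane potential dye (535/590 nm) in HEK293 cells expressing PDE4 endogenously. Compounds tested up to 22.9 uM final; 100 uM RO 20-1724 reference.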
# [15] = qHTS Assay for Identification of Small Molecule Agonists for Hypoxia Response Element Signaling Pathway (AID 914; active means well fitted activation curve with a large enough effect in the signal ratio, with a control signal flat, not every such curve was filed as active; the % refers to the signal ratio; further: potency means the concentration at half of the fitted maximal effect; on activation: % of control where 0% means no effect); conditions: ME-180 (cervical carcinoma) HRE-bla reporter, beta-lactamase ratio, CoCl2, 17 h; activation: stronger effect = higher value
# Method in brief: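 AC50 values come from titration-series %Activity, taken as the 460/530nm ratio of CCF4 fluorescence (excitation 405nm). CellSensor HRE-bla ME-180 cells were treated 17 hours at 37 C with compound plus an EC50 level of CoCl2.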
# [16] = target: Cytochrome P450 3A4 (Homo sapiens) (UniProt P08684); experiment: qHTS Assay for Activators of Cytochrome P450 3A4 (AID 885); conditions: recombinant CYP3A4, Luciferin-PPXE luminescence, 60 min; series mostly up to 57.1 µM; further: nearly all actives have a fitted effect of over 65% in size
# Chain of Cytochrome P450 3A4 (Homo sapiens) (P08684 whole entry, looked up): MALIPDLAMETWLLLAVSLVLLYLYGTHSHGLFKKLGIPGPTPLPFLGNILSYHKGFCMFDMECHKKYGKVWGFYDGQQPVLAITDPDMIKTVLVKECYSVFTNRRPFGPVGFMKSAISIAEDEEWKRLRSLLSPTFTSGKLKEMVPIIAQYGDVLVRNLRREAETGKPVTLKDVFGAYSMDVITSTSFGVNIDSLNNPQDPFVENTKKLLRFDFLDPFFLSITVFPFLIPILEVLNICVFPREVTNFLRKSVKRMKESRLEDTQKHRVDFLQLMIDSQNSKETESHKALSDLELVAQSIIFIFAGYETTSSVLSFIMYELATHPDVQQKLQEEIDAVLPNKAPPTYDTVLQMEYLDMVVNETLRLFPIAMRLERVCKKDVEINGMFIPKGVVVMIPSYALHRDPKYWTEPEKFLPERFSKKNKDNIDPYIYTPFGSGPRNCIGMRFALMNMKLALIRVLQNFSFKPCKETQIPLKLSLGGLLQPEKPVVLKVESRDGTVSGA
# Method in brief: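 Luminescent readout of luciferin formed from 25 uM Luciferin-PPXE (KM level) by 20 nM CYP3A4 in 200 mM KPO4, with 60 min NADPH-driven reaction at room temperature after 10 min compound exposure. Ketoconazole (57 uM) defined 100% inhibition.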
# [17] = measured here: cell count channel max response
# [18] = measured here: lipid channel max response
SMILES,Potency [1],"activity change, negative = inhibition [2]","activity change, negative = inhibition [3]","activity, negative = inhibition [4]",Potency [5],outcome [6],"activity change, negative = inhibition [7]","max response [7, 17] [%]","max response [7, 18] [%]",Potency [8],Potency [9],Potency [10],Potency [11],Potency [12],Potency [13],Potency [14],activation [15],Potency [7],Potency [16],Potency [15]
CN(C)c1ncc2nc(-c3cn(C)c4ccccc34)c(=O)n(C[C@H]3CCCO3)c2n1,> 11.4 µM (inactive),-23.8% (inactive),3.82% (inactive),-10.1% (inactive),> 46 µM (inactive),inactive,6.78% (inactive),5.1,8.36,inactive,inactive,inactive,inactive,inactive,–,–,–,–,–,–
COCCn1c(=O)c(-c2ccc(F)cc2)nc2cnc(OC)nc21,> 11.4 µM (inactive),-3.31% (inactive),15.2% (inactive),-15% (inactive),> 46 µM (inactive),inactive,4.45% (inactive),6.98,9.8,inactive,inactive,inactive,inactive,inactive,> 9.22 µM (inactive),inactive,–,–,–,–
COc1cccc(Cn2c(=O)c(C)nc3cnc(OC)nc32)c1,> 11.4 µM (inactive),-5.98% (inactive),5.79% (inactive),-2.86% (inactive),> 46 µM (inactive),inactive,5.06% (inactive),15.1,19.3,inactive,inactive,inactive,inactive,inactive,> 9.22 µM (inactive),inactive,12.8% (inactive),–,–,–
COc1ccc(Oc2ncc3nc(-c4ccc(Cl)cc4)c(=O)n(C[C@H]4CCCO4)c3n2)cc1,> 11.4 µM (inactive),-19.3% (inactive),-18.6% (inactive),-13.9% (inactive),> 46 µM (inactive),inactive,–,-25.3,-85.4,inactive,inactive,inactive,inactive,inactive,> 9.22 µM (inactive),inactive,–,28.2 µM (active),–,–
Cc1nc2cnc(N3CCOCC3)nc2n(C2CC2)c1=O,> 11.4 µM (inactive),-11.6% (inactive),-11.7% (inactive),-3.09% (inactive),> 46 µM (inactive),inactive,7% (inactive),18,23.9,inactive,inactive,inactive,inactive,inactive,> 9.22 µM (inactive),inactive,–,–,inactive,–
CN(C)C(=O)c1ccc(-c2cncnc2NC2CCNCC2)cc1,> 11.4 µM (inactive),7.68% (inactive),9.18% (inactive),15.4% (inactive),> 46 µM (inactive),inactive,3.5% (inactive),11.8,12.7,inactive,inactive,inactive,inactive,inactive,> 46 µM (inactive),inactive,–,–,–,–
COc1ccc(-c2nc3cnc(Nc4ccccc4)nc3n(Cc3cccs3)c2=O)cc1,> 11.4 µM (inactive),19.7% (inactive),23.4% (inactive),–,–,inactive,0.81% (inactive),23.8,23.5,inactive,inactive,inactive,inactive,inactive,> 9.22 µM (inactive),inactive,–,–,–,3.16 µM (active)
